Assay outcomes (PubChem BioAssay)
This excerpt belongs to a sample that is enriched for hits.
Dicer processing = human Dicer pre-microRNA cleavage inhibition; Q9UPY3; cat-ELCCA pre-miR-21 Dicer processing, chemiluminescence; hits give high values; z-score at 25 µM; hit rate 6% among 47,000; in the data active means z-score above about 3, passing the limit was not always enough;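 further: plate controls were vehicle for no effect and no enzyme for full effect; higher signal means more uncleaved substrate so more Dicer inhibition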
Starred values were filed as active, the others as inactive.

SMILES	Dicer processing
COCCCN1C(=O)C(O)=C(C(=O)c2cc3ccccc3o2)C1c1ccc(OC)cc1 (stereo not given)	-0.71
O=C(N=Nc1c(O)[nH]c2ccc(Br)cc12)c1ccncc1	13.8
Cc1ccc(C2Oc3ccccc3C3CC(c4ccncc4)=NN32)cc1 (stereo not given)	-0.49
Nc1ccc2oc(-c3ccc(-c4nc5cc(N)ccc5o4)cc3)nc2c1	1.09
O=C(Nc1cc(Cl)cc(Cl)c1)c1cc(Cl)sc1Cl	-1.38
COC(=O)c1c(NC(=O)CSc2ncnc3sc(C)c(C)c23)sc2c1CCCC2	-2.26
COC(=O)c1cc(/C=N/NC(N)=S)cn1C	-1.84
COc1cc2c(cc1OC)CN(C(=O)CSc1nnc3ccccn13)CC2	-0.05
O=S(=O)(c1ccc2c(c1)CCO2)N1CCCN(c2nccc(C(F)(F)F)n2)CC1	-1.35
O=C(O)C1CSC(c2ccoc2)N1 (stereo not given)	-0.2
Cc1c(C)c(C)c(CSc2cccc(NC(=O)/C=C/C(=O)O)c2)c(C)c1C	1.8
O=C(NCc1cccs1)c1cc2n(n1)C(C(F)(F)F)CC(c1ccc(F)cc1)N2 (stereo not given)	1.17
CC(C)(C)c1nc2sc3c(c2c(=O)[nH]1)CCCC3	5.34*
O=C1C2=C(c3ccccc3)c3cc(Cl)ccc3C2Sc2ccccc21 (stereo not given)	-0.03
O=c1[nH]c(SCc2ccccc2)nn2c(=O)c3ccccc3nc12	1.71
Cn1nccc1NC(=O)CC1(CC(=O)O)CCCCC1	0.01
COC(=O)c1sc(-c2ccc(Cl)cc2)cc1NC(=O)C(F)(F)F	0.16
Cc1nn(C)c(N/N=C/c2ccc(C#N)cc2)c1[N+](=O)[O-]	-1.23
O=C(Cn1c2ccccc2n2ncnc12)c1cccs1	0.52
COc1ccc(CN=C(C)C2CCOC2=O)cc1 (stereo not given)	-1.53
COc1ccc(/C=C/c2nc(-c3ccccc3O)n[nH]2)cc1	26.2*
CCN(Cc1cccc(Cl)c1Cl)C(=O)c1cnc(OC)cc1C(F)(F)F	-0.39
Cc1ccc2oc3c(c(=O)c2c1)C(c1cccc(O)c1)N(c1ccccn1)C3=O (stereo not given)	1.72
CCOc1ccc(Nc2nc3ccccc3c(=O)s2)cc1	0.49
Fc1ccc(OCc2nc(-c3ccc(Br)cc3)no2)cc1	2.75
SMILES	Dicer processing
O=C(CSc1nnnn1-c1ccccc1)c1ccccc1	0.17
Oc1ccccc1CNCc1ccccn1	2.05
COc1ccc(O)c(-c2cc(C(F)(F)F)nc(-c3ccccc3)n2)c1	1.17
Cc1nn(-c2ccc(Cl)cc2)c2nc(-c3ccco3)cc(C(F)(F)F)c12	4.73*
Cn1nc(-c2ccc(Cl)cc2)cc1N	0.21
COc1ccc(/C=C/c2nc3ccccc3n2C)cc1	1.15
Cc1noc(-c2ccc(Cl)cc2)c1C(=O)NNC(=O)c1ccccc1Cl	0.01
CNc1nc2c(N)ncnc2n1[C@H]1O[C@@H](CO)[C@H](O)[C@@H]1O	-0.07
O=C1/C(=C/c2ccc(F)cc2)CN(Cc2ccccc2)C/C1=C\c1ccc(F)cc1	4.18*
O=C(O)Cc1csc(-c2cnccn2)n1	0.24
COc1ccc2c(c1)[C@@H]1C=CC[C@@H]1[C@H](c1ccc(C(=O)O)cc1)N2	4.16*
CCCCCn1c(C2CC(=O)N(c3ccccc3)C2)nc2ccccc21 (stereo not given)	5.33*
COc1ccc(C2=NN(S(=O)(=O)c3ccc(C)cc3)C(c3ccc(OC)c(OC)c3)C2)cc1OC (stereo not given)	0.74
CCOC(=O)c1ccc2c(c1)[C@@H]1C=CC[C@@H]1[C@H](c1ccc(C(=O)O)cc1)N2	0.06
CCOc1cccc(C2Nc3ccc(C)cc3-c3cc(C)nn32)c1O (stereo not given)	1.54
CCc1ccc(Nc2n[nH]c(=S)s2)cc1	2.18
COc1ccc(-c2cnc3c(-c4ccc(OC)c(OC)c4)c(C)nn3c2N)cc1OC	-0.85
CC(=O)Nc1cc(N2CC(C)CC(C)C2)c(F)cc1[N+](=O)[O-] (stereo not given)	28.1*
Clc1cccc(CN2CCN(Cc3ccco3)CC2)c1	-0.29
c1ccc2oc(-c3ccc(-c4nc5ccccc5o4)cc3)nc2c1	2.01
CS(=O)(=O)c1sc(NC(=O)Nc2ccc(Cl)cc2)c2c1C=CCC2	3.33*
CCc1nc2nc(CSc3ccc(C)cc3)cc(=O)n2[nH]1	1.28
COc1ccccc1NS(=O)(=O)c1ccc2c(c1)[C@H]1C=CC[C@H]1[C@@H](c1ccccc1Cl)N2	2.5
O=C(CCc1ccccc1)NNc1cc(Cl)cc(Cl)c1	-0.26
